Assays:
Assay in all cases: DAPPL (digital affinity profiling via proximity ligation, sequencing); 10 mM Tris-HCl pH 7.5, 50 mM NaCl, 1 mM DTT, 4% glycerol, room temperature, 30 min; GST-TFs on glutathione beads, 16-mer random dsDNA library, 0.1% formaldehyde crosslink after washing; high values mean tight binding
Conditions in all cases: protein: recombinant; tags: N-terminal GST; dsDNA, one strand shown
ERF = target: T1, ERF (Homo sapiens, UniProt P50548 1-548)
T1 sequence: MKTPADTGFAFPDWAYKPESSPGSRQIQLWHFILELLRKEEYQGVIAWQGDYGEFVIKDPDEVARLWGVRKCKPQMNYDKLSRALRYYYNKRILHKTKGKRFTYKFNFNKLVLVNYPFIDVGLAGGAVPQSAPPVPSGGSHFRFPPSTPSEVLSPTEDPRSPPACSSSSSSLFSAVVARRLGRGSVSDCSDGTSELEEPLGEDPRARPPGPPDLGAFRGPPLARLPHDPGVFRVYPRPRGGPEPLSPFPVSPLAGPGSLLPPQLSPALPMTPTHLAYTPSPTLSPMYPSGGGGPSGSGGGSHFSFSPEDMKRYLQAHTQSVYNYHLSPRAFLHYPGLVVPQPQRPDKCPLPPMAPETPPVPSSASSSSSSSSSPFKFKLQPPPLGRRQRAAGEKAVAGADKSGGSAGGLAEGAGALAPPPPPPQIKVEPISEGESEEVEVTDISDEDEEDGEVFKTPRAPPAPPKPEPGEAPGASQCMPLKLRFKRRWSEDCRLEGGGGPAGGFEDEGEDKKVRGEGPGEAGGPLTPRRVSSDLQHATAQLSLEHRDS
In short: (§1)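 GST fusions of human transcription factors were expressed in yeast and captured with glutathione beads. Once given DNA barcodes and pooled alongside a tag-only sample, they were incubated for 30 min at room temperature with 200 nmole of a random double-stranded 16-mer DNA library in Tris/NaCl/DTT/glycerol buffer, then washed, crosslinked (0.1% formaldehyde), proximity-ligated, PCR-amplified and sequenced on an Illumina NextSeq500. The binding signal of each hexamer is its read frequency for a factor divided by its frequency for the tag-only sample.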

ETV3L = target: T2, ETV3L (Homo sapiens, UniProt Q6ZN32 1-361)
T2 sequence: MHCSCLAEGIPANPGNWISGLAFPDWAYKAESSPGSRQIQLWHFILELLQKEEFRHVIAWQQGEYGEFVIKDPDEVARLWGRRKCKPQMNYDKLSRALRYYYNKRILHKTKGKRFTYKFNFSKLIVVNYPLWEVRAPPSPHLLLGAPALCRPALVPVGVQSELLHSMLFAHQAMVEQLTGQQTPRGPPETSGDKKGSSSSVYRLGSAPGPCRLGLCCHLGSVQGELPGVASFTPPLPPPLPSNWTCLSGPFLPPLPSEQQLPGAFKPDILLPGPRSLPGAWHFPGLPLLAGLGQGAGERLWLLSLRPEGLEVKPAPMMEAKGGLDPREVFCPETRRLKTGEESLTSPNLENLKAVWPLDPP
In short: as §1

ETS2 = target: T3, ETS2 (Homo sapiens, UniProt P15036 1-469)
T3 sequence: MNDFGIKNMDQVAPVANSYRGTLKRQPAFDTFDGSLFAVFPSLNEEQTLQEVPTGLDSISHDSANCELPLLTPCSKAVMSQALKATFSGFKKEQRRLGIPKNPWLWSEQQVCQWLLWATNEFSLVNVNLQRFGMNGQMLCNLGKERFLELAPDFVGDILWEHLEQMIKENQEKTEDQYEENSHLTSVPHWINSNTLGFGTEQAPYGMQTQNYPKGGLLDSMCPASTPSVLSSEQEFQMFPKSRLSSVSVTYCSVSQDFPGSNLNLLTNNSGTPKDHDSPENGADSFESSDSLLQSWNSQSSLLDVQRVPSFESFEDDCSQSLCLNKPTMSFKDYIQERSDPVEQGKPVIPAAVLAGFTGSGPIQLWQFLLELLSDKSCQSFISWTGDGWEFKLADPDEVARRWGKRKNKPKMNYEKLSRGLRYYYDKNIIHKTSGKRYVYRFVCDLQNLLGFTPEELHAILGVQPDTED
In short: as §1

SPDEF = target: T4, SPDEF (Homo sapiens, UniProt O95238 1-335)
T4 sequence: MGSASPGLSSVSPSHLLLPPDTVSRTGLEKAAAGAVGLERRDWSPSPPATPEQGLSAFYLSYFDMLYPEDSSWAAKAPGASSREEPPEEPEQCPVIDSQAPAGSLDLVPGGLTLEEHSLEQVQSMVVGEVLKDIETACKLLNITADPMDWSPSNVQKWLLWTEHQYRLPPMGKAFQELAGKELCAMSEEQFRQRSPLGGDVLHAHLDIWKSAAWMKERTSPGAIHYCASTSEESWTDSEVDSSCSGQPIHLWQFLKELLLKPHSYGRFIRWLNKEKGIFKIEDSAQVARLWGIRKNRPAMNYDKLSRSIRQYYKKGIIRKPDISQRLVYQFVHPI
In short: as §1

ETV7 = target: T5, ETV7 (Homo sapiens, UniProt Q9Y603 1-341)
T5 sequence: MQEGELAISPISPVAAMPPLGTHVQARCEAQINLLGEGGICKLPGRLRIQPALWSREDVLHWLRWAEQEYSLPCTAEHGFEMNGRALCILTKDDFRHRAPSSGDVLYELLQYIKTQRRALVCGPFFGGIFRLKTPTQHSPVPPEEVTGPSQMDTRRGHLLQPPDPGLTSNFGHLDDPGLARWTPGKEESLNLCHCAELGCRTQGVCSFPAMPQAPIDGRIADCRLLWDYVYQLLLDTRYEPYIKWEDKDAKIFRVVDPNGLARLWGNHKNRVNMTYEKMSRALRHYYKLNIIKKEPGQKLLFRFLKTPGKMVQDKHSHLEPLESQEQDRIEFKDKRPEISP
In short: as §1

ELF5 = target: T6, ELF5 (Homo sapiens, UniProt Q9UKW6-2 1-255)
T6 sequence: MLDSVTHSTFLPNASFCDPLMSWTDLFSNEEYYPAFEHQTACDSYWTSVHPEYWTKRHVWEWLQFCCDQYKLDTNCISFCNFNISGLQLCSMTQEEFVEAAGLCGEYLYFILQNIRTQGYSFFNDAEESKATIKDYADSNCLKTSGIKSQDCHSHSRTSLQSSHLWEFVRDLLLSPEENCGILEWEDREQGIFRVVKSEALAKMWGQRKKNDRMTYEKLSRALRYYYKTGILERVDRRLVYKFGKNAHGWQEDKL
In short: as §1

ETV3 = target: T7, ETV3 (Homo sapiens, UniProt P41162-2 1-143)
T7 sequence: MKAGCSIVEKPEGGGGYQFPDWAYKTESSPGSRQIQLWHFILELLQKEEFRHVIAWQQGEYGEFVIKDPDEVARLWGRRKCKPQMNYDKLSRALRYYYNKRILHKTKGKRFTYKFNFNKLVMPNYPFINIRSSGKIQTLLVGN
In short: as §1

ETV6 = ETV6 (Homo sapiens, UniProt P41212 1-452)
In short: as §1

ETV6, sequence (P41212 whole entry): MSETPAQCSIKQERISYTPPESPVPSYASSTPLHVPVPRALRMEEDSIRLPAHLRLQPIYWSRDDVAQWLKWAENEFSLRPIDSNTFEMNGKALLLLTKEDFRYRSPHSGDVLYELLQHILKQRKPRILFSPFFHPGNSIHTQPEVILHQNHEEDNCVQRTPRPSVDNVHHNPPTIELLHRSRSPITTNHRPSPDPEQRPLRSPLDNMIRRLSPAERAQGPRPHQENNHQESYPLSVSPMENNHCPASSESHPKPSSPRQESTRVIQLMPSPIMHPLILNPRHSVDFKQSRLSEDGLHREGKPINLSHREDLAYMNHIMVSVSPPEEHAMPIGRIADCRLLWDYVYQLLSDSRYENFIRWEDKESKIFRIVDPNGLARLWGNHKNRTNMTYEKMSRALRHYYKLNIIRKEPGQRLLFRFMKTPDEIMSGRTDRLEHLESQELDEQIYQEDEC

| Sequence | binding signal (ERF) | binding signal (ETV3L) | binding signal (ETS2) | binding signal (SPDEF) | binding signal (ETV7) | binding signal (ELF5) | binding signal (ETV3) | binding signal (ETV6) |
| --- | --- | --- | --- | --- | --- | --- | --- | --- |
| GTATTT | 1.47 fold enrichment (6-mer frequency, TF over GST control) | 1.62 fold enrichment (6-mer frequency, TF over GST control) | 1.7 fold enrichment (6-mer frequency, TF over GST control) | 1.64 fold enrichment (6-mer frequency, TF over GST control) | 1.73 fold enrichment (6-mer frequency, TF over GST control) | 1.62 fold enrichment (6-mer frequency, TF over GST control) | 1.53 fold enrichment (6-mer frequency, TF over GST control) | 1.79 fold enrichment (6-mer frequency, TF over GST control) |
| ACCCAT | 1.31 fold enrichment (6-mer frequency, TF over GST control) | 1.34 fold enrichment (6-mer frequency, TF over GST control) | 1.37 fold enrichment (6-mer frequency, TF over GST control) | 1.21 fold enrichment (6-mer frequency, TF over GST control) | 1.37 fold enrichment (6-mer frequency, TF over GST control) | 1.24 fold enrichment (6-mer frequency, TF over GST control) | 1.25 fold enrichment (6-mer frequency, TF over GST control) | 1.24 fold enrichment (6-mer frequency, TF over GST control) |
| ATCTTA | 1.1 fold enrichment (6-mer frequency, TF over GST control) | 1.1 fold enrichment (6-mer frequency, TF over GST control) | 1.12 fold enrichment (6-mer frequency, TF over GST control) | 1.12 fold enrichment (6-mer frequency, TF over GST control) | 1.18 fold enrichment (6-mer frequency, TF over GST control) | 1.11 fold enrichment (6-mer frequency, TF over GST control) | 1.04 fold enrichment (6-mer frequency, TF over GST control) | 1.14 fold enrichment (6-mer frequency, TF over GST control) |
| ACTCTC | 1.42 fold enrichment (6-mer frequency, TF over GST control) | 1.49 fold enrichment (6-mer frequency, TF over GST control) | 1.48 fold enrichment (6-mer frequency, TF over GST control) | 1.45 fold enrichment (6-mer frequency, TF over GST control) | 1.27 fold enrichment (6-mer frequency, TF over GST control) | 1.37 fold enrichment (6-mer frequency, TF over GST control) | 1.5 fold enrichment (6-mer frequency, TF over GST control) | 1.33 fold enrichment (6-mer frequency, TF over GST control) |
| TCGCCC | 1.32 fold enrichment (6-mer frequency, TF over GST control) | 1.34 fold enrichment (6-mer frequency, TF over GST control) | 1.23 fold enrichment (6-mer frequency, TF over GST control) | 1.25 fold enrichment (6-mer frequency, TF over GST control) | 1.27 fold enrichment (6-mer frequency, TF over GST control) | 1.14 fold enrichment (6-mer frequency, TF over GST control) | 1.21 fold enrichment (6-mer frequency, TF over GST control) | 1.23 fold enrichment (6-mer frequency, TF over GST control) |
| CTCTTT | 1.39 fold enrichment (6-mer frequency, TF over GST control) | 1.53 fold enrichment (6-mer frequency, TF over GST control) | 1.41 fold enrichment (6-mer frequency, TF over GST control) | 1.53 fold enrichment (6-mer frequency, TF over GST control) | 1.5 fold enrichment (6-mer frequency, TF over GST control) | 1.42 fold enrichment (6-mer frequency, TF over GST control) | 1.53 fold enrichment (6-mer frequency, TF over GST control) | 1.4 fold enrichment (6-mer frequency, TF over GST control) |
| TCGACT | 1.34 fold enrichment (6-mer frequency, TF over GST control) | 1.27 fold enrichment (6-mer frequency, TF over GST control) | 1.37 fold enrichment (6-mer frequency, TF over GST control) | 1.29 fold enrichment (6-mer frequency, TF over GST control) | 1.32 fold enrichment (6-mer frequency, TF over GST control) | 1.28 fold enrichment (6-mer frequency, TF over GST control) | 1.4 fold enrichment (6-mer frequency, TF over GST control) | 1.35 fold enrichment (6-mer frequency, TF over GST control) |

— article PMC7862700, “An all-to-all approach to the identification of sequence-specific readers for epigenetic DNA modifications on cytosine”
